For experiment [1], the target named is Fibroblast growth factor receptor 4 (Homo sapiens) (UniProt P22455). The following applies: at 1 µM.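 Further: reported figure is the averaged percent inhibition of FGFR4, from the GSK PKIS kinase screening panel.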
The target of experiment [2] is Tyrosine-protein kinase Fgr (Homo sapiens) (UniProt P09769). As to conditions: at 0.1 µM.
Experiment [3] shares this target. The following applies: at 1 µM.
Experiment [4] deals with Vascular endothelial growth factor receptor 1 (Homo sapiens) (UniProt P17948). The following applies: at 0.1 µM.
Experiment [5] has the same target. The following applies: at 1 µM.
Experiment [6] has as its target Receptor-type tyrosine-protein kinase FLT3 (Homo sapiens) (UniProt P36888). The following applies: at 0.1 µM.
Experiment [7] has the same target. The following applies: at 1 µM.
Experiment [8] has as its system T1, Receptor-type tyrosine-protein kinase FLT3 (Homo sapiens), P36888 [D835Y].
T1 sequence (whole entry): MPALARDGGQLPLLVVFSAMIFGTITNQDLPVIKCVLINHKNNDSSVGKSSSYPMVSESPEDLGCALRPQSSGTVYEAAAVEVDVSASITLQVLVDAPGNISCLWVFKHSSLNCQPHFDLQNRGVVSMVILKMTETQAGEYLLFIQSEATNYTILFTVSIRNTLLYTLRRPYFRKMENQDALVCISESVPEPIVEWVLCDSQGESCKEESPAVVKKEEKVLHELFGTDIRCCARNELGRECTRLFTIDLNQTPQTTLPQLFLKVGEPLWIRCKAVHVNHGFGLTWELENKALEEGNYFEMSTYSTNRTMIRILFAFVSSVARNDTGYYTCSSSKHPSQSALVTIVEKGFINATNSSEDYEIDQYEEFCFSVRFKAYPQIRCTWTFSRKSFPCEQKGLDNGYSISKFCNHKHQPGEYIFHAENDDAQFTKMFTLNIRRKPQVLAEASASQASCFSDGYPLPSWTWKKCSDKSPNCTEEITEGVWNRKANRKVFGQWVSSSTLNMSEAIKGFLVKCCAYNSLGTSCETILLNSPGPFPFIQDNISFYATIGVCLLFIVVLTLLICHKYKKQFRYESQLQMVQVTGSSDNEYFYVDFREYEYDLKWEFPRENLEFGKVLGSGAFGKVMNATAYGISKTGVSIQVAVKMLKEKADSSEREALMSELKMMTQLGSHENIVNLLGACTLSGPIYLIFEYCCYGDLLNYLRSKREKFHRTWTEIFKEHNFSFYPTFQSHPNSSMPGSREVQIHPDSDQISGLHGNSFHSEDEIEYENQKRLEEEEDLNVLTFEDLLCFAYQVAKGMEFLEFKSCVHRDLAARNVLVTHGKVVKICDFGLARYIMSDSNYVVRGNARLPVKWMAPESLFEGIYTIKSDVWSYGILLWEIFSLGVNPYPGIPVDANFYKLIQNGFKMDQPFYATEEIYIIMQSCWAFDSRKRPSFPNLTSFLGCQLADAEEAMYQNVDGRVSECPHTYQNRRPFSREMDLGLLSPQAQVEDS
As to conditions: at 0.1 µM.

The target in experiment [9] is Non-receptor tyrosine-protein kinase TYK2 (Homo sapiens) (UniProt P29597). The following applies: at 1 µM.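 Further: values are mean percent inhibition of TYK2 kinase.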
Experiment [10] addresses T2, Tyrosine-protein kinase receptor TYRO3 (Homo sapiens) (UniProt Q06418).
T2 sequence (whole entry): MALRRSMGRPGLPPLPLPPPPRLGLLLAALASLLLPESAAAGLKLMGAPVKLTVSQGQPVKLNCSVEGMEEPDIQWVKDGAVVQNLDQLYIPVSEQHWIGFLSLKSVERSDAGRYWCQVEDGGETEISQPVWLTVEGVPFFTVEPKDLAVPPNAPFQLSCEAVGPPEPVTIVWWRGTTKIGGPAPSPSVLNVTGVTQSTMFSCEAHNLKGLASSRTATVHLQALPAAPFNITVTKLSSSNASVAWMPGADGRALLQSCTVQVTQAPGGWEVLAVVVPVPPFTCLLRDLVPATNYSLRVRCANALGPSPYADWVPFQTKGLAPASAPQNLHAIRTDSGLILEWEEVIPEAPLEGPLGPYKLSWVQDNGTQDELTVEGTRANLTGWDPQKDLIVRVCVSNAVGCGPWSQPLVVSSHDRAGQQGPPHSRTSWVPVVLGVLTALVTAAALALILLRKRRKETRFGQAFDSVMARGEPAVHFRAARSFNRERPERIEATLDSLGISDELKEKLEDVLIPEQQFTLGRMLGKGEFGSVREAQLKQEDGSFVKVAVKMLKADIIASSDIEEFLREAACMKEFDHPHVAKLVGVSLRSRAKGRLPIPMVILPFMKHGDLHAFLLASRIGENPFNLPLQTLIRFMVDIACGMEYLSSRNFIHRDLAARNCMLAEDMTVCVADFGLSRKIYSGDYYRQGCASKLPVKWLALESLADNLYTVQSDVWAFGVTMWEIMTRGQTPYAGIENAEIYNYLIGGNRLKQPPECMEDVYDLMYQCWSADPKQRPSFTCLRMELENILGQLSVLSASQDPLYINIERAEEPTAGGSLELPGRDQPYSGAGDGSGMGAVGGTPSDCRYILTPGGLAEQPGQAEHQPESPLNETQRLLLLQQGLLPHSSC
As to conditions: at 0.1 µM.

Experiment [11] has as its target T2, Tyrosine-protein kinase receptor TYRO3 (Homo sapiens). As to conditions: at 1 µM.
For experiment [12], the target named is Tyrosine-protein kinase Yes (Homo sapiens) (UniProt P07947). As to conditions: at 0.1 µM.
Experiment [13] shares this target. The following applies: at 1 µM.
Experiment [14] addresses T3, Tyrosine-protein kinase ZAP-70 (Homo sapiens) (UniProt P43403).
T3 sequence (whole entry): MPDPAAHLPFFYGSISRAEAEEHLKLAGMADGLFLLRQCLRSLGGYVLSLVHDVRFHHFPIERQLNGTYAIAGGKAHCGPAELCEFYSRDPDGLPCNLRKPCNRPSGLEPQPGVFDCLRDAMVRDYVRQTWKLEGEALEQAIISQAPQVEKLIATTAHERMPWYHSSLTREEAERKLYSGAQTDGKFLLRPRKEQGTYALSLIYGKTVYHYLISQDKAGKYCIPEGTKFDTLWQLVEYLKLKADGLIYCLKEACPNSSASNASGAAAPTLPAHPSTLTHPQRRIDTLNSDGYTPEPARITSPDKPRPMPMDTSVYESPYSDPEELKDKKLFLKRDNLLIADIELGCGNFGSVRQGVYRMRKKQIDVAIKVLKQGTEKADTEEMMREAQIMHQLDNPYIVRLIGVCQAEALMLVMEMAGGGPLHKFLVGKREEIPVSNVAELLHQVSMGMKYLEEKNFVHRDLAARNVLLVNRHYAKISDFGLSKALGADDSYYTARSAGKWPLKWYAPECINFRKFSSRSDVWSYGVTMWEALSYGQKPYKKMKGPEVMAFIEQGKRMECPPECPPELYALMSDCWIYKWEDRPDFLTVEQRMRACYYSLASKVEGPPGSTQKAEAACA
The following applies: at 0.1 µM.

Experiment [15] concerns the target T3, Tyrosine-protein kinase ZAP-70 (Homo sapiens). As to conditions: at 1 µM.
Experiment [16] has as its target Serine/threonine-protein kinase B-raf (Homo sapiens) (UniProt P15056). The following applies: at 0.1 µM.
Experiment [17] has the same target. As to conditions: at 1 µM.
Experiment [18] concerns Serine/threonine-protein kinase B-raf (Homo sapiens), P15056 [V600E]. The following applies: at 0.1 µM.
For experiment [19] the test system is unchanged. As to conditions: at 1 µM.
Experiment [20] addresses RAF proto-oncogene serine/threonine-protein kinase (Homo sapiens) (UniProt P04049). The following applies: at 0.1 µM.

The inhibition is the relative decrease from the control value, in per cent.

Sequence of RAF proto-oncogene serine/threonine-protein kinase (Homo sapiens) (P04049 whole entry): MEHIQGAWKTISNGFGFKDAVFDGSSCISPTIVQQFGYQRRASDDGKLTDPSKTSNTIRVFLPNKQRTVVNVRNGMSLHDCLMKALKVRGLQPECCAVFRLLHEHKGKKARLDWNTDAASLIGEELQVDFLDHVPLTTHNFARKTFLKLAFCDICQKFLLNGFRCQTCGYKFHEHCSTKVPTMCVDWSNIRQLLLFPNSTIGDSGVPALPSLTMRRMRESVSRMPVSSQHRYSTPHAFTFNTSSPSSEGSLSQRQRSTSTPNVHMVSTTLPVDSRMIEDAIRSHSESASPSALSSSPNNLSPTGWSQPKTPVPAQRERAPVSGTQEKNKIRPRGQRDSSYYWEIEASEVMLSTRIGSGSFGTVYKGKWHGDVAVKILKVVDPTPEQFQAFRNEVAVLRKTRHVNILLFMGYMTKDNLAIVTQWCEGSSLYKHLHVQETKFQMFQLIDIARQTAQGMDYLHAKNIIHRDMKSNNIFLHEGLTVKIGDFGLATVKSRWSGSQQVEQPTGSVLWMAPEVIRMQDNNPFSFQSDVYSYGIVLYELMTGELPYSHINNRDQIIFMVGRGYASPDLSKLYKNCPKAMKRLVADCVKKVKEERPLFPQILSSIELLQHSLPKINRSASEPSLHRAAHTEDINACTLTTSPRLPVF
Sequence of Serine/threonine-protein kinase B-raf (Homo sapiens), P15056 [V600E] (P15056 whole entry V600E): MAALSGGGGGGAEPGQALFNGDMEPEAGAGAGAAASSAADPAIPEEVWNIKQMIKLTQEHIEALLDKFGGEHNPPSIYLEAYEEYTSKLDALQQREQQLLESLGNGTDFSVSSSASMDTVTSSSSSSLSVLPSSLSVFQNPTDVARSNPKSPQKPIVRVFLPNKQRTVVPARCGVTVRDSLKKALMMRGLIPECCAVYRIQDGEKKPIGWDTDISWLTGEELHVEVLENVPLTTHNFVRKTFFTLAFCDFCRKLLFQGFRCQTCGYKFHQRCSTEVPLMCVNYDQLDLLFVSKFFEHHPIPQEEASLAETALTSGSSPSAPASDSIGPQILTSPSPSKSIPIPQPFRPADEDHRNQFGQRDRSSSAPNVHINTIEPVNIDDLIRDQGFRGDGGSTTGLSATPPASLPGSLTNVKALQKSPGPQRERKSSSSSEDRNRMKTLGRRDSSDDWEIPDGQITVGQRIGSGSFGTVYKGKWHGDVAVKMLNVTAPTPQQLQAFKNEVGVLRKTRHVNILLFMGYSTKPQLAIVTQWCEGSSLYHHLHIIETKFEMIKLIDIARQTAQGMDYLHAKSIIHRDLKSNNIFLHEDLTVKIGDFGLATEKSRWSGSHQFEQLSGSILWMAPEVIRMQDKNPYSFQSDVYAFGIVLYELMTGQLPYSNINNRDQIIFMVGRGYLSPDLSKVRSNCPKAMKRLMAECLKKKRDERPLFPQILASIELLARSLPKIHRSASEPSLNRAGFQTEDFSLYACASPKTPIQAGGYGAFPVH
Sequence of Non-receptor tyrosine-protein kinase TYK2 (Homo sapiens) (P29597 whole entry): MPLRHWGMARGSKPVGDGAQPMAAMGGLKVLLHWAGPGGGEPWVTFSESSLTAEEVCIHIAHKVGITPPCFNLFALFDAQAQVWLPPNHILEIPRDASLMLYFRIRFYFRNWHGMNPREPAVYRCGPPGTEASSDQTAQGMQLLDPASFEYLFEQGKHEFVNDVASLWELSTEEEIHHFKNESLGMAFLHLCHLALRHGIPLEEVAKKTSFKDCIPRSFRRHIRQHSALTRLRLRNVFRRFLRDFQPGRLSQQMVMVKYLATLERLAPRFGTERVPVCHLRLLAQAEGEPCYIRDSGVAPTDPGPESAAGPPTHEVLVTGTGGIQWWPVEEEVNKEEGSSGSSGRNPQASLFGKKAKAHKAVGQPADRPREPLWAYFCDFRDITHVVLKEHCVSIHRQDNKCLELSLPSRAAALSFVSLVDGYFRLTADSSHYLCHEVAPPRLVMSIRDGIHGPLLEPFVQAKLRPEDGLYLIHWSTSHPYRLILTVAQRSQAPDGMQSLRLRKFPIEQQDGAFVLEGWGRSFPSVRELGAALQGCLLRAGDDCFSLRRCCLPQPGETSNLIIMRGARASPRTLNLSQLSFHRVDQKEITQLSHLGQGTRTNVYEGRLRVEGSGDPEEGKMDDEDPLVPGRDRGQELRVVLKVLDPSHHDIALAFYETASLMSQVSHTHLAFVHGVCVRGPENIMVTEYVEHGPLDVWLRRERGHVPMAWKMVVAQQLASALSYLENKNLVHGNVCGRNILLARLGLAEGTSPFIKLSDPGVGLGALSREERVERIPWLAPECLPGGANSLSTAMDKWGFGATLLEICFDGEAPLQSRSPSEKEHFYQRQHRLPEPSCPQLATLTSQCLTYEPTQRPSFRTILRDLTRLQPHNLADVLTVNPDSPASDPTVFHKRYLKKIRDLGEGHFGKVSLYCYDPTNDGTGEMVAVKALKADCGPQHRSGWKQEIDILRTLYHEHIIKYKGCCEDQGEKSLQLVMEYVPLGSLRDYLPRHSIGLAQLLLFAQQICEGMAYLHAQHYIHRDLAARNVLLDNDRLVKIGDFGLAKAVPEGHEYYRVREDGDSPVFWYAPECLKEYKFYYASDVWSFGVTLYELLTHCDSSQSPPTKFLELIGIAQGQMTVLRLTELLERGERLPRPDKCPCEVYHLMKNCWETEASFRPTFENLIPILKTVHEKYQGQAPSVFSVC
Sequence of Tyrosine-protein kinase Yes (Homo sapiens) (P07947 2-543 limits assumed): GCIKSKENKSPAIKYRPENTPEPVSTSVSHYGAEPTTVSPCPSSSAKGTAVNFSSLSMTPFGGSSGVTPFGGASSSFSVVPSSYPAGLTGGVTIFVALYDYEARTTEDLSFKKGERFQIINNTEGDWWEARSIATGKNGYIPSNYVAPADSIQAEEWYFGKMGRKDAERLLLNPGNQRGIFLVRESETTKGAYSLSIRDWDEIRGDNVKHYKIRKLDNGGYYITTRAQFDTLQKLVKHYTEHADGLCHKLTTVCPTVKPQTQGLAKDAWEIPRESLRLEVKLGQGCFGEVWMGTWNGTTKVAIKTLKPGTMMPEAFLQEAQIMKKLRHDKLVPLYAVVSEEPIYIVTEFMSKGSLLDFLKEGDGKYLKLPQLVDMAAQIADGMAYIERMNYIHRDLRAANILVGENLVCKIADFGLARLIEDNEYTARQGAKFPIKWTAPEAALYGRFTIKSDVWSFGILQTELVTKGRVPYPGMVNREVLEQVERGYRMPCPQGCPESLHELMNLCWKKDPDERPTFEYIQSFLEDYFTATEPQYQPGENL
Sequence of Vascular endothelial growth factor receptor 1 (Homo sapiens) (P17948 whole entry): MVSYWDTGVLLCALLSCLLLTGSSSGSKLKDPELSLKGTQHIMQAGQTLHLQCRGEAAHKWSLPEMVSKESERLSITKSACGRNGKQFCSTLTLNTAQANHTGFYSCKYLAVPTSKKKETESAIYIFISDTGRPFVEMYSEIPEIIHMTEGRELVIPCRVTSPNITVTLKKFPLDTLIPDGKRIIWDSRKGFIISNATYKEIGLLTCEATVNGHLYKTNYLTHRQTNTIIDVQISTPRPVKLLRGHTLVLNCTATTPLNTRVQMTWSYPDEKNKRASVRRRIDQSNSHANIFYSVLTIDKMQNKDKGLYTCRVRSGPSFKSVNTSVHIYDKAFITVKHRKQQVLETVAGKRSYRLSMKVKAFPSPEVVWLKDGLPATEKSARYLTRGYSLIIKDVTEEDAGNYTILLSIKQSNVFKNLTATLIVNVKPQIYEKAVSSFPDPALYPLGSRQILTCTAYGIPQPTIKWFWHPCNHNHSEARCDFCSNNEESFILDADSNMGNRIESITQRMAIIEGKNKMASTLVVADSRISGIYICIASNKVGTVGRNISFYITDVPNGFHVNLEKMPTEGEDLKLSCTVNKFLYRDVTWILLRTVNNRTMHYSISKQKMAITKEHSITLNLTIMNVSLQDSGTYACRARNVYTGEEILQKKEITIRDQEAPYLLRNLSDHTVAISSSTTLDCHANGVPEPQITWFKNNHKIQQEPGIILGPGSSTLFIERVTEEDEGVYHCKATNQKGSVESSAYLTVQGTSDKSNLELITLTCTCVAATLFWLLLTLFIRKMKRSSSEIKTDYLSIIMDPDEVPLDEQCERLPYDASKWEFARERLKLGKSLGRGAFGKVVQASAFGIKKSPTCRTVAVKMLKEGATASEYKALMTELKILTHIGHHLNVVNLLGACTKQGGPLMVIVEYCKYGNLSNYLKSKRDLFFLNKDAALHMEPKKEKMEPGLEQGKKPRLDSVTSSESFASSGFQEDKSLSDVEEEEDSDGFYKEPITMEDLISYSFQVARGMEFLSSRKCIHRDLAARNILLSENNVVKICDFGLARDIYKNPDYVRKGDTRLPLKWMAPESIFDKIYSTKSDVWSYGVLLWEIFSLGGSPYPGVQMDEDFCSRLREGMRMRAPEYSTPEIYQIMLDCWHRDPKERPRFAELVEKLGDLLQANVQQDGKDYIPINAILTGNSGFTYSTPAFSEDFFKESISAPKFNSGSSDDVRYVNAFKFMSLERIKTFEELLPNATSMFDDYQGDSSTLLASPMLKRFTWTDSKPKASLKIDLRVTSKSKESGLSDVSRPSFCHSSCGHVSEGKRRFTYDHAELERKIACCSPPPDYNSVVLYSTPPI
Sequence of Tyrosine-protein kinase Fgr (Homo sapiens) (P09769 2-529 limits assumed): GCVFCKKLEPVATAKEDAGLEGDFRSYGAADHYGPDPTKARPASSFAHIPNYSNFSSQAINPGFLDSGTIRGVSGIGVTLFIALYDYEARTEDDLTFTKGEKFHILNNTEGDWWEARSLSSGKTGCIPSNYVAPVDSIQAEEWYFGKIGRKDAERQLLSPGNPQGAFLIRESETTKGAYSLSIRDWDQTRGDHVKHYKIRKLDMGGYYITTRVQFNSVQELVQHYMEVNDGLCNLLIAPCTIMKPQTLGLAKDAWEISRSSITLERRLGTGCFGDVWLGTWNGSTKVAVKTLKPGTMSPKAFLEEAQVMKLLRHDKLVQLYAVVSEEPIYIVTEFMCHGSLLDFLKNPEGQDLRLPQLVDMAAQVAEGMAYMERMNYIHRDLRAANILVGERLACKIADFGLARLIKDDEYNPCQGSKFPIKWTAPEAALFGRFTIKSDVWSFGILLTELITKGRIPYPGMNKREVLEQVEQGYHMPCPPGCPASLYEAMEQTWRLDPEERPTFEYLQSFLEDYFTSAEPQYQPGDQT
Sequence of Serine/threonine-protein kinase B-raf (Homo sapiens) (P15056 whole entry): as the sequence (P15056 whole entry V600E) above, with E600V counted along it

As for `C/C(Nc1ccc(S(N)(=O)=O)cc1)=C1/C(=O)Nc2ccccc21`, the inhibition in experiment [1] was determined as 3.59%; in [2] it was 0.92%; in experiment [3], 11.4%; in [4] it was 10.8%; in experiment [5], 23.6%; in experiment [6] it was 13.9%. The inhibition in experiment [7] was 62.9%; in [8], 7.17%; in experiment [9] it was 6.88%; in experiment [10], 1.52%; in experiment [11], 16.8%; in [12], -1.58%. Also, the inhibition in experiment [13] was 14.1%; in experiment [14], -2.58%; in [15], 0.18%; in experiment [16], -1.47%; in experiment [17], 0.23%; in experiment [18], -2.48%. In addition, the inhibition in experiment [19] was -0.68%; in experiment [20], -5.23%.

Regarding `Fc1ccc(-c2ncn(C3CCNCC3)c2-c2ccnc(Oc3ccc(Oc4ccccc4)cc3)n2)cc1`, the inhibition in experiment [1] was 3.31%; in experiment [2], -0.13%; in experiment [3], 4.83%; in experiment [4] it was -0.48%; in [5], 3.29%; in [6] it was 2.97%. Further, the inhibition was 1.85% in experiment [7]; -3.32% in [8]; -3.59% in experiment [9]; 1.47% in [10]; 2.08% in experiment [11]; 0.21% in experiment [12]. The inhibition in [13] worked out at 4.26%; in [14] it was 0.95%; in [15] it was 0.36%; in experiment [16] it was 6.4%; in experiment [17] it was 11.6%; in [18] it was 4.03%. In addition, the inhibition in experiment [19] worked out at 8.67%; in experiment [20], 1.44%.

With `NCc1ccc(-n2c(-c3nonc3N)nc3cnccc32)cc1`, the inhibition came out at 0.49% in experiment [1]; 1.73% in experiment [2]; 3.12% in experiment [3]; 1.08% in experiment [4]; 1.4% in experiment [5]; 1.23% in experiment [6]. Moreover, the inhibition in experiment [7] is 3.45%; in [8], -4.05%; in [9], -2.73%; in [10] it was 1.87%; in experiment [11], 3.1%; in [12], 0.26%. The inhibition in experiment [13] came out at 3.43%; in [15] it was 6.32%; in experiment [16], 7.22%; in [17] it was 9.93%; in experiment [18], 8.7%; in [19] it was 8.53%. Further, in experiment [20], the inhibition stood at 8.42%.

Consider `CN(C)c1ccc2c(c1)/C(=C/Nc1ccc(S(N)(=O)=O)cc1)C(=O)N2`, for which the inhibition in [1] was determined as 3.82%; in [2], 2.49%; in experiment [3], 16.7%; in [4], 1.02%; in [5] it was 12.6%; in experiment [6], 3.53%. Moreover, the inhibition was determined as 17.7% in experiment [7]; 0.41% in experiment [8]; 17.2% in [9]; 3.54% in experiment [10]; 7.48% in experiment [11]; 2.8% in [12]. In addition, the inhibition in [13] worked out at 14.3%; in [14], 2.05%; in experiment [15], 5.7%; in experiment [16], 2.49%; in experiment [17], 4.91%; in experiment [18], 2.9%. In addition, the inhibition is 5% in experiment [19] and 3.91% in experiment [20].

`CCS(=O)(=O)c1ccc(OC)c(Nc2ncc(-c3ccccc3Cl)o2)c1`: the inhibition in experiment [1] is 4.03%; in experiment [2], 3.37%; in experiment [3] it was 17%; in [4], 3.73%; in experiment [5], 13.8%; in [6] it was 2.1%. Moreover, the inhibition was 21.1% in [7]; 7.14% in experiment [8]; -1.06% in [9]; 5.33% in experiment [10]; 42.6% in experiment [11]; 8.95% in experiment [12]. Moreover, the inhibition was 39.3% in experiment [13]; 2.78% in experiment [14]; -0.17% in experiment [15]; 0.55% in experiment [16]; 0.2% in [17]; 0.25% in [18]. Further, the values for the inhibition in experiment [19] and in experiment [20] were 0.86% and 0.78%, respectively.

For `O=C(NCC1CC1)c1ccc(-c2cccc(C(=O)NC3CC3)c2)cc1`, the inhibition in experiment [1] was 0.84%; in experiment [2] it was -0.78%; in [3] it was 4.28%; in [4], 2.16%; in [5], 3.45%; in experiment [6], 1.49%. Moreover, the inhibition in experiment [7] was 3.46%; in experiment [8] it was 0.3%; in experiment [9] it was -5.6%; in experiment [10], 3.93%; in [11], 0.81%; in [12] it was -0.02%. For the same compound, the inhibition in [13] is -2.38%; in [14], 1.15%; in experiment [15], 1.3%; in [16], 3.46%; in [17], 3.07%; in experiment [18], 1.59%. The inhibition is 1.43% in [19] and 5.36% in experiment [20].

For the compound `O=C1Nc2ccc(I)cc2C1=Cc1cc(Br)c(O)c(Br)c1`, the inhibition is 5.57% in [1]; 0.14% in experiment [2]; 3.52% in experiment [3]; -0.02% in [4]; -1.49% in [5]; 2.03% in experiment [6]. In addition, the inhibition in [7] was 5.54%; in [8], -4.08%; in experiment [9], -0.2%; in [10] it was 2.41%; in experiment [11], 3.68%; in experiment [12], 2.36%. The inhibition amounted to 4.8% in experiment [13]; 3.85% in experiment [14]; 5.52% in experiment [15]; 6.02% in [16]; 15% in experiment [17]; 4.33% in experiment [18]. Also, in experiment [20], the inhibition stood at 8.31%.
